Screening data (PubChem)
An excerpt weighted towards active compounds, which were near 1.1% of everything screened.
NR5A2 inv ag: NR5A2 inverse agonism in reporter assay | O00482 | HEK293T StAR-luciferase reporter, LRH-1 transfected, 24 h | inhibition, % at 3.6 µM | 0.13% of 360,000 active | AID 602396;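 active means inhibition above the mean inhibition of all tested compounds plus 3 SD, cut at about 73% in these data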;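 further: 0% = DMSO wells and 100% = reporter-only cells lacking LRH-1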
Gli-Sufu antag: antagonists of Gli-Sufu signaling. AID 588413. 0.74% of 340,000 active. Sufu-KO-LIGHT fibroblasts, Gli luciferase reporter luminescence. inhibition, % at 5 µM;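 active means inhibition above about 55%, limit read from the data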;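 further: 0% = DMSO-treated cells and 100% = wells with medium but no cells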
Shn3 inh set2: Schnurri-3 reporter inhibition in Clone20 osteoblasts. Clone20 osteoblast Shn3 3'UTR firefly luciferase, 24 h. inhibition, % at 12.5 µM. 0.52% of 360,000 active;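 active means mean inhibition of at least 75% with every replicate also reaching 75%; inconclusive means mean inhibition at least 75% but some replicate below; inactive means mean inhibition below 75%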;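 further: 0% = median of neutral control wells and 100% = pilot-screen positive control compound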
NCOA1 inh: inhibitors of human steroid receptor coactivator 1 (SRC1). HEK293 GAL4-SRC1 luciferase reporter, luminescence. 0.12% of 360,000 active. AID 588354. inhibition, % at 3.6 µM. Q15788;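 active means inhibition above the campaign mean plus 3 SD, with each screening campaign given its own cutoff, cut at about 60% in these data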;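 further: 0% = DMSO treated cells and 100% = gossypol at 36 µM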
Target sequence (Q15788 whole entry, looked up, the tested form may be a part): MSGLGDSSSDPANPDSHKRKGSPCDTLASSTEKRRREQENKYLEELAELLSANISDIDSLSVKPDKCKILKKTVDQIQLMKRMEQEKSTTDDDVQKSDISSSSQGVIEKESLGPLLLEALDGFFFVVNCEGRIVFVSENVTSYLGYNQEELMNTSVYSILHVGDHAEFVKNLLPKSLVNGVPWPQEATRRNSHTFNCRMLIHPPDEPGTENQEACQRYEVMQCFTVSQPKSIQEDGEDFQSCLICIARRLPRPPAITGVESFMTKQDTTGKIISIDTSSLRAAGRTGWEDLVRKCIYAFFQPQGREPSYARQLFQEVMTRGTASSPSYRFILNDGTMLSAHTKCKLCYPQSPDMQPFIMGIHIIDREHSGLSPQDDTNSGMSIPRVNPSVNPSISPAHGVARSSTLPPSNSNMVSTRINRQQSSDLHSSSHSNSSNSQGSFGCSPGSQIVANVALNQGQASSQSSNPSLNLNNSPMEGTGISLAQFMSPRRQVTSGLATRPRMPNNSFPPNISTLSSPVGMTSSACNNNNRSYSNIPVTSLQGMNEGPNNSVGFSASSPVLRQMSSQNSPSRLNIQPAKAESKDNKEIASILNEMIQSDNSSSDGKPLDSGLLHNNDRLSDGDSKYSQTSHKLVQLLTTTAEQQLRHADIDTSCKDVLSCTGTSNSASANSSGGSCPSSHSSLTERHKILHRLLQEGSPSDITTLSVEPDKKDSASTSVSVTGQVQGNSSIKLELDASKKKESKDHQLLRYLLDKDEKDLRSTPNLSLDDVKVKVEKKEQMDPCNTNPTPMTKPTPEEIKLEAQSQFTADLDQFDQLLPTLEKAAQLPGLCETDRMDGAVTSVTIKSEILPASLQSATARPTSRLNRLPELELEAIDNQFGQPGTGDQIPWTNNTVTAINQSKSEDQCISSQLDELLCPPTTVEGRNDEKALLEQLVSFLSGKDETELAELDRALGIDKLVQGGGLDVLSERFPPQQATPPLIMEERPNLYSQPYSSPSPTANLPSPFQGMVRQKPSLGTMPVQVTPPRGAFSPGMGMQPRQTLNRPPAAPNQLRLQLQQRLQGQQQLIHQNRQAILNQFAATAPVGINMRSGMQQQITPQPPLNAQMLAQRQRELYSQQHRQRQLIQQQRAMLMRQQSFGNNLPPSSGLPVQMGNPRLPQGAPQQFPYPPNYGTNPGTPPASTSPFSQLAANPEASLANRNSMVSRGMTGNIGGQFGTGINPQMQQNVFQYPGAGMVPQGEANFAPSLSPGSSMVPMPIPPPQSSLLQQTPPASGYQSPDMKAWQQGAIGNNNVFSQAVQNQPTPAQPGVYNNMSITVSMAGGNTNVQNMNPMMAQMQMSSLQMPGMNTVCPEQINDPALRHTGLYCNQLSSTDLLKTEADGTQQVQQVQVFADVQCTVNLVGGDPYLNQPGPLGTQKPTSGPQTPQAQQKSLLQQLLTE
NCOA2 inhibitor: inhibits human steroid receptor coactivator 2. HEK293 GAL4-SRC2 luciferase reporter, luminescence. inhibition, % at 9 µM. 0.17% of 370,000 active. AID 651957;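 active means inhibition above the mean inhibition of all tested compounds plus 3 SD, set per campaign, cut at about 52% in these data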;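 further: 0% = DMSO treated cells and 100% = cells given Gossypol at 36 µM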
SRC3 inh: inhibitors of human steroid receptor coactivator 3 (SRC3); HEK293 GAL4-SRC3 luciferase reporter, luminescence; 0.17% of 360,000 active; inhibition, % at 3.6 µM; Q9Y6Q9;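 active means inhibition above a per-campaign cutoff, the mean of all compounds plus 3 SD, cut at about 60% in these data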;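 further: 0% = DMSO-treated cells and 100% = gossypol-treated cells at 36 µM; higher means less SRC3-driven luciferase light from the GAL4 reporter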
Gli-Sufu confirm: Gli-SUFU antagonism confirmation, single concentration | shares compounds with Gli-Sufu antag | Sufu-KO-LIGHT cells, Gli luciferase reporter, luminescence | inhibition, % at 5 µM | 40% of 2,500 active | AID 602428;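 active means mean inhibition at 5 µM reaching about 45%, limit read from the data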;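 further: plate controls were DMSO-treated cells for no effect and wells lacking cells for full effect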
SufuKO cytotox: cytotoxicity counter-screen for Gli-SUFU antagonists; shares compounds with Gli-Sufu antag; Sufu-KO-LIGHT cells cytotoxicity, ATP luminescence; cytotoxicity, % at 5 µM; 32% of 2,500 active; AID 651994;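 active means mean cytotoxicity at 5 µM above about 25%, limit read from the data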;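 further: cells exposed to compound overnight for roughly 16 to 18 hours; plate controls were DMSO wells with cells for no effect and medium without cells for full effect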
Wnt3a cs: Wnt3a reporter inhibition counter-screen | shares compounds with Gli-Sufu antag | Wnt-LIGHT cells, Wnt3a-driven luciferase reporter, luminescence | inhibition, % at 6.25 µM | 20% of 2,500 active | AID 651995;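 active means mean inhibition above about 25%, limit read from the data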
Active calls of the source: *.

How did CN(C)C(=O)C#Cc1ccccc1 do in these assays?
NR5A2 inv ag: 8; Gli-Sufu antag: 6; Shn3 inh set2: 3; NCOA1 inh: 13; NCOA2 inhibitor: -61; SRC3 inh: 3

Results for COC(=O)c1cc(S(=O)(=O)N2CCN(c3ccc([N+](=O)[O-])cc3)CC2)c[nH]1 ?
NR5A2 inv ag: 9; Gli-Sufu antag: 51; Shn3 inh set2: 23; NCOA1 inh: -11; NCOA2 inhibitor: 0; SRC3 inh: -9; Gli-Sufu confirm: 21; SufuKO cytotox: -1; Wnt3a cs: -68

How did CCOc1ccccc1NC(=O)CCN1CCN(S(=O)(=O)c2ccc(Br)cc2)CC1 do in these assays?
NR5A2 inv ag: 14; Gli-Sufu antag: 53; Shn3 inh set2: 16; NCOA1 inh: 0; NCOA2 inhibitor: -26; SRC3 inh: -7; Gli-Sufu confirm: 17; SufuKO cytotox: 19; Wnt3a cs: -74

What do the screens show for `COC(=O)C[C@@H]1CC[C@H]2[C@@H](COc3ccc(NC(=O)NC(C)C)cc3C(=O)N2C)O1`?
NCOA2 inhibitor: -4

Results for CCOC(=O)C1(CC2CCCCO2)CCN(Cc2cc3ccccc3[nH]2)CC1 (stereo unspecified) ?
NR5A2 inv ag: 15; Gli-Sufu antag: 59*; Shn3 inh set2: 16; NCOA1 inh: -15; NCOA2 inhibitor: 10; SRC3 inh: 13; Gli-Sufu confirm: 23; SufuKO cytotox: 2; Wnt3a cs: -43

How did COc1ccc(-n2nnc3c(SCC(=O)NCc4ccco4)ncnc32)cc1 do in these assays?
NR5A2 inv ag: -27; Gli-Sufu antag: 98*; Shn3 inh set2: -9; NCOA1 inh: -6; NCOA2 inhibitor: 1; SRC3 inh: 2; Gli-Sufu confirm: 21; SufuKO cytotox: 6; Wnt3a cs: 12

How did O=C(c1cc2nc(-c3ccc(F)cc3)cc(C(F)(F)F)n2n1)N1CCCCC1c1cccnc1 (stereo unspecified) do in these assays?
NR5A2 inv ag: 10; Gli-Sufu antag: 67*; Shn3 inh set2: 90*; NCOA1 inh: 13; NCOA2 inhibitor: 10; SRC3 inh: 27; Gli-Sufu confirm: 64*; SufuKO cytotox: 32*; Wnt3a cs: 22
